Shown are actives, neighbours in structure and some others; about 5.1% of the full set was active somewhere.
CRFR2-BP antag – blocks CRF-induced signaling of the CRF-BP/CRF-R2 complex; inhibition, % at 11.8 µM; actives 0.59% (n = 350,000); AID 588475; HEK293 CRF-R2/CRF-BP, CRF-induced calcium fluorescence;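 active = inhibition of the ligand-induced calcium signal above about 50% at the single tested concentration, limit read from the data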
GRIN3A LBD mod – NR3A (human) ligand-binding domain modulation. NR3A LBD differential scanning fluorimetry, Tm shift; 0% = protein alone, 100% = glycine-bound protein. Tm shift relative to glycine control, % at 25 µM. actives 2.5% (n = 340,000);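 active = melting temperature shift of at least 10% of the positive control shift, at one fixed dose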
MPTP inh – permeability transition pore inhibition; actives 1.4% (n = 360,000); AID 602449; inhibition, % at 10 µM; isolated mouse mitochondria, Ca2+ swelling absorbance, 30 min;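 active = inhibition of 50% or more, scaled per plate between neutral and stimulator controls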;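 note: 0% = DMSO wells given calcium and 100% = 1 mM EGTA wells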
CRFBP-R2 agonist – CRF-BP/CRF-R2 complex agonism. HEK293 CRF-R2/CRF-BP, calcium dye fluorescence (FLIPR); percent of saturating CRF peptide response. AID 588473. activation, % at 13.2 µM. actives 0.46% (n = 350,000);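 active = activation of at least 50%, plus an integration ratio under a set limit after plate pattern correction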;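 note: plate controls were neutral control wells without compound for no effect and CRF at EC100 for full effect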
ANO1 block – mouse TMEM16A channel inhibition, primary screen; Q8BHY3; HEK293 TMEM16A/YFP iodide influx fluorescence, ionomycin; normalized B-score (activity score, 25-100; higher = stronger inhibition) at 10 µM; actives 1.2% (n = 310,000);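 active = ratio plate-corrected score three or more library SD toward inhibition, starting fluorescence score within five deviations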;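 note: score derived from kinetic fluorescence span divided by baseline fluorescence per well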
Target sequence (Q8BHY3 whole entry, looked up): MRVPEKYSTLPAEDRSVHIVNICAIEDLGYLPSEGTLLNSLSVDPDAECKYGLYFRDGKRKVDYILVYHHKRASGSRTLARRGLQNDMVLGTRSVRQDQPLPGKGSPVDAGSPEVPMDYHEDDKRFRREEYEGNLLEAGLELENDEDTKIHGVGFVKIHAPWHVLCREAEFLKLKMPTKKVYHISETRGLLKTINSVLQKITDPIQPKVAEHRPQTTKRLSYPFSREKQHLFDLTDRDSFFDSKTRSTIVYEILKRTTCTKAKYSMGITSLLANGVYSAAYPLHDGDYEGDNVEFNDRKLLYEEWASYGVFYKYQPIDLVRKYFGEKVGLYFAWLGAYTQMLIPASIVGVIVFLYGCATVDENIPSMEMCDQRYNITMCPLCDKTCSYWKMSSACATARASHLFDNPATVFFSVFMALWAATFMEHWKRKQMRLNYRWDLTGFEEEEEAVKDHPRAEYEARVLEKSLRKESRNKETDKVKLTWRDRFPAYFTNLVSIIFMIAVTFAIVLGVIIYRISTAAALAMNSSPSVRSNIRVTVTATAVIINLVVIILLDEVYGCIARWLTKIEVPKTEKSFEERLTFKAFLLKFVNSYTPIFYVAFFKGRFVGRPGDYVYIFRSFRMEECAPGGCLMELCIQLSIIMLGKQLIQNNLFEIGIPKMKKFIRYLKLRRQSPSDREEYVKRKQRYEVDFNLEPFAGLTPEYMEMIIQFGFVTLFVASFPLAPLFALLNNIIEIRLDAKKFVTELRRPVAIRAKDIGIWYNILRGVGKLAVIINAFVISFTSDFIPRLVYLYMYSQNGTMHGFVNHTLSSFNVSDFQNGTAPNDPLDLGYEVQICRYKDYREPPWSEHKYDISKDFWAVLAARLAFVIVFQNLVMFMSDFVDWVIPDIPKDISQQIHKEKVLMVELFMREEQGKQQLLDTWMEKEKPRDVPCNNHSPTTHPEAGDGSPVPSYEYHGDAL
TMEM16A act – activators or potentiators of mouse TMEM16A chloride channel. Q8BHY3. HEK293 TMEM16A/YFP-H148Q/I152L, iodide quench fluorescence; hits give low values. B-score at 10 µM. actives 0.3% (n = 340,000);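 active = fluorescence-ratio B-score plate-corrected deviation score at least 3 library SD below zero, with starting fluorescence score within 5 deviations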;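 note: channel opened by trigger with iodide after compound preincubation; score built on the fluorescence ratio of max minus min over baseline; more negative score means more quench and so TMEM16A activation or potentiation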
MPTP counter – mitochondrial membrane potential, counter-screen; actives 78% (n = 5,000); isolated mitochondria, Rhodamine 123 fluorescence; shares compounds with MPTP inh; inhibition, % at 10 µM; in the data active = inhibition above about 22%;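 note: 0% = DMSO vehicle and 100% = positive control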
MPTP swell DR – MPTP inhibition, dose response swelling confirmation; shares compounds with MPTP inh; isolated mitochondria swelling, absorbance; IC50, µM; actives 58% (n = 780); in the data active = IC50 below about 20 µM
MPTP counter DR – MPTP inhibitor counter-screen activity, dose response; shares compounds with MPTP inh; isolated mitochondria counterscreen, fluorescence read-out; IC50, µM; actives 49% (n = 780); in the data active = IC50 below about 80 µM
* hit, by the source's call; i = inactive; . = not tested or not shown.

SMILES	CRFR2-BP antag	GRIN3A LBD mod	MPTP inh	CRFBP-R2 agonist	ANO1 block	TMEM16A act	MPTP counter	others
O=C(NCc1ccc(F)cc1)c1cc(C2CCCCN2S(=O)(=O)c2ccccc2)on1 (stereo unspecified)	.	.	1	.	.	.	.
CCOC(=O)CSc1nc(N2CCOCC2)c2c(c1C#N)CC(C)(C)OC2	4	0	-1	0	i	i	.
CC(=O)Nc1sc(N/N=C/c2ccc(O)cc2)nc1-c1ccc(C)cc1	-9	0	1	-2	i	i	.
N#CC1=C(N)NC(SCc2ccccc2)=C(C#N)C12CCCCC2	-5	-6	68*	-1	i	i	74*
Cc1cc(C)n2nc(SCc3nnc(-c4ccccc4Br)o3)nc2n1	-23	-2	-1	1	i	i	.
NC(c1csc(NC(=O)Nc2ccc(OC(F)(F)F)cc2)n1)C1CCCCC1 (stereo unspecified)	.	.	62*	.	.	.	88*
Cc1c(C)n(Cc2ccccc2)c2ncnc(Cl)c12	2	0	56*	1	i	i	65*
CCOC(=O)C1(Cc2ccccc2)CCN(Cc2cnn(-c3ccccc3)c2)CC1	-51	1	62*	1	i	i	2	MPTP swell DR=15*;MPTP counter DR=33*
Cc1ccc(C2C(/C=C3/SC(=S)NC3=O)=C(c3cccs3)Oc3ccccc32)cc1 (stereo unspecified)	24	2	99*	0	i	i	48*
Cc1ccc(/C=N/NC(=O)CSCc2ccc(Cl)cc2)cc1	-33	-5	2	-1	i	i	.
COc1ccc(NS(=O)(=O)c2ccc(N3CCOCC3)c(NC(=O)C(C)C)c2)cc1	100*	0	76*	2	i	i	55*
Cn1nc(C(=O)OCC(=O)Nc2ccc(SC(F)F)cc2)c2ccccc2c1=O	-2	-6	5	6	.	i	.
Cc1ccc(-c2csc3nc(-c4ccncc4)[nH]c(=O)c23)cc1	-2	1	98*	10	i	i	19	MPTP swell DR=3*;MPTP counter DR=<2.5*
COc1ccc(CCc2nnc(CCC(=O)N(C)Cc3ccnc4ccccc34)o2)cc1	14	0	79*	0	i	i	30*
N#C/C(N=Nc1ccccc1O)=N\Nc1ccccc1O	97*	4	126*	61*	100*	i	44*
CCCCn1c(=N)n(CC(O)COc2ccccc2)c2ccccc21 (stereo unspecified)	-25	0	76*	2	i	i	3	MPTP swell DR=13*;MPTP counter DR=36*
CC1Oc2ccccc2C=C1/C=N/NC(=O)c1ccccc1O (stereo unspecified)	28	13*	90*	11	i	i	72*
Cc1onc(-c2c(F)cccc2Cl)c1C(=O)Nc1cc(S(=O)(=O)N2CCCCC2)ccc1O	13	16*	84*	8	.	i	84*
N#C/C(=C(/O)c1cc2ccccc2o1)c1nc2ccccc2s1	41	-1	98*	22	i	i	78*
Cc1cccc(NC(=O)c2n[nH]c([N+](=O)[O-])c2Br)c1C	30	-4	87*	33	i	i	86*
CCOC(=O)c1c(Nc2ccc(Cl)cc2)sc(/C=C2\C=Nc3ccccc32)c1O	-106	-4	5	14	i	i	.
CCCCNC(=O)C[C@@H]1C[C@@]2(C(=O)OC)CCCCC=C2N(Cc2ccc3c(c2)OCO3)C1=O	.	.	1	.	.	.	.
CCOc1cc(C)c(-c2onc(C(F)(F)F)c2-c2csc(C)n2)c(O)c1	-7	1	70*	-3	100*	i	83*
COc1ccc(S(=O)(=O)O/N=C2\CCSc3ccc(C)cc32)cc1	26	4	59*	1	i	i	37*
O=C(CC1CC2CCC1C2)N1CCN(S(=O)(=O)c2ccccc2F)CC1 (stereo unspecified)	-13	0	0	-1	.	i	.
SMILES	CRFR2-BP antag	GRIN3A LBD mod	MPTP inh	CRFBP-R2 agonist	ANO1 block	TMEM16A act	MPTP counter	others
Cc1c(P(=O)(c2ccccc2)c2ccccc2)c2ccccc2n1C	.	.	0	.	.	.	.
CC(=O)Nc1ccc(S(=O)(=O)N2CCC(c3nc4ccccc4[nH]3)CC2)cc1	-4	-2	-2	0	i	i	.
CN(CC(=O)Nc1ccc(Cl)c(Cl)c1)CC(=O)N1CCc2ccccc21	-28	.	1	4	.	.	.
NC(=O)C1=C[C@H](c2ccc(Br)cc2)C[C@H](OCc2ccc(CO)cc2)O1	12	-2	0	-1	i	i	.
Cc1ccc(C)c(OCC(O)CN2CCC(CN3C(=O)c4cccc5cccc(c45)C3=O)CC2)c1 (stereo unspecified)	-22	-4	100*	0	i	i	92*
COc1ccc(NC(=O)C2c3ccccc3OCC(=O)N2Cc2ccc3c(c2)OCO3)cc1 (stereo unspecified)	.	.	1	.	.	.	.
Cc1ccc(OCCCCn2cnc3ccccc32)c(C)c1	-30	3	93*	-2	i	i	93*
COc1ccc(C)cc1NC(=O)c1cccc(C(=O)Nc2cc(C)ccc2OC)c1	12	-10	0	-1	i	i	.
CCOC(=O)C1=C(CC)Nc2ccccc2N=C1NC(=O)Nc1ccc(Cl)c(Cl)c1	-3	28*	97*	1	i	i	62*
O=[N+]([O-])c1ccc(Oc2ccc(S(=O)(=O)Nc3ccccc3)cc2)cc1	-35	8	69*	34	25*	i	85*
Oc1cccc(C(O)CNCc2ccc(-c3ccccc3)cc2)c1 (stereo unspecified)	-145	-2	92*	7	i	i	-14	MPTP swell DR=4.2*;MPTP counter DR=51*
CN(CCOc1ccc(Cl)cc1)C(=O)c1cccc(S(=O)(=O)N2CCN(c3ccc(F)cc3)CC2)c1	-3	-2	58*	0	.	i	90*
CCC(=O)c1ccccc1OCCCN1CCC(Cc2ccccc2)CC1	-22	2	69*	0	i	i	60*
COc1ccc(C(NC(=O)C2CCCCC2)c2c(O)ccc3ccccc23)cc1 (stereo unspecified)	12	2	81*	-4	i	i	69*
Cc1cc(NC(=O)Nc2cccc(Cl)c2)n(-c2ccccc2)n1	-3	-5	58*	0	i	i	86*
